# Measurements published in the supplement of paper PMC10646978.
# ± gives the standard deviation.
# Assays:
# Details in all cases: modulator concentration 10 µM
# [1] = tested on: RAW-Dual (murine macrophage reporter line); assay: NF-kB reporter (SEAP) activity fold change vs agonist alone; higher = enhanced NF-kB activity
# Method in brief: (§1)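 In 384-well plates holding 50 000 RAW-Dual murine macrophage reporter cells per well, compound at 10 μM final was pre-incubated for 1 hour at 37 °C, after which a PRR agonist was added overnight. Supernatant SEAP read with QUANTI-Blue at 620 nm absorbance reported NF-κB, and Lucia luciferase read with QUANTI-Luc luminescence reported IRF. Fold change values come from dividing each reporter signal by the mean of agonist-only control wells on the same plate, averaged over replicate plates with propagated errors.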
# [2] = tested on: RAW-Dual (murine macrophage reporter line); assay: IRF reporter (Lucia luciferase) activity fold change vs agonist alone; higher = enhanced IRF activity
# Method in brief: as §1
# [3] = tested on: RAW-Dual (murine macrophage reporter line); assay: viability score (confluency relative to resting cells, overnight) (fraction); higher = more viable, active = viable (0.7 or more)
# Method in brief: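 RAW-Dual macrophages in 384-well plates were treated overnight with compound at 10 μM final. IncuCyte imaging recorded confluency, and IncuCyte software built two confluency masks across every imaged well. The viability score expresses confluency relative to resting cells and was judged against a cutoff, which a compound met only if both masks exceeded 70% of resting cells.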
# [4] = agonist: CpG ODN 1826 0.5 ug/mL
Compound,"NF-kB reporter [1, 4]",NF-kB reporter ([1]; agonist: LPS 0.1 ug/mL),NF-kB reporter ([1]; agonist: MPLA […]),IRF reporter ([2]; agonist: 3'3'-cGAMP 10 ug/mL),IRF reporter ([2]; agonist: LPS 0.1 ug/mL),IRF reporter ([2]; agonist: MPLA […]),viability score [3]
O=C(C=Cc1cccnc1)c1cc2ccc1CCc1ccc(cc1)CC2,1.03 ± 0.058,0.76 ± 0.071,0.752 ± 0.05,0.639 ± 0.023,0.998 ± 0.063,1.03 ± 0.35,1.01 (active)
O=C(O)c1coc(CNC(=O)c2cocc2C(=O)O)c1,1.04 ± 0.1,1.08 ± 0.08,0.902 ± 0.054,0.996 ± 0.027,1.51 ± 0.21,1.14 ± 0.072,1.01 (active)
O=C(O)c1cc2nc(-c3ccc(Cl)c(Cl)c3)cc(C(F)(F)F)n2n1,0.958 ± 0.076,1.09 ± 0.06,0.973 ± 0.058,1.02 ± 0.031,1.66 ± 0.2,1.13 ± 0.11,1.01 (active)
CCN[C@H]1CN(CCCOC)S(=O)(=O)c2sc(S(N)(=O)=O)cc21,1.01 ± 0.12,1.04 ± 0.059,0.975 ± 0.05,1.03 ± 0.067,0.913 ± 0.042,1 ± 0.12,1 (active)
O=C(NN=Cc1c(O)ccc2ccccc12)c1ccncc1,2.37 ± 0.19,1.3 ± 0.086,1.48 ± 0.052,0.75 ± 0.11,1.26 ± 0.1,1.21 ± 0.2,0.965 (active)
COc1cc(OC)c(C(=O)CCCN2CCCC2)c(OC)c1.Cl,0.98 ± 0.096,1.01 ± 0.063,1 ± 0.057,0.937 ± 0.081,0.941 ± 0.035,0.899 ± 0.07,1 (active)
Cc1cc(-c2csc(NCc3ccccc3)n2)c(C)o1.Cl,0.766 ± 0.043,0.892 ± 0.13,1 ± 0.026,0.576 ± 0.026,0.924 ± 0.07,1.1 ± 0.13,0.991 (active)
COC(=O)C1=C(C)N(Cc2ccccc2)C(=O)C1=Cc1ccc(C)cc1,0.59 ± 0.048,0.655 ± 0.05,0.749 ± 0.069,0.4 ± 0.02,1.08 ± 0.068,0.948 ± 0.092,0.998 (active)
COc1ccc(CNC23CC4CC(CC(C4)C2)C3)cc1OC,0.937 ± 0.072,0.899 ± 0.13,0.891 ± 0.092,0.959 ± 0.03,1.1 ± 0.23,1.1 ± 0.17,1.01 (active)
CC(C)(C)C1(O)CC(C(F)(F)F)=NN1C(=O)c1cccc([N+](=O)[O-])c1 (configuration not stated),0.62 ± 0.091,1.08 ± 0.062,0.873 ± 0.052,1.01 ± 0.025,1.48 ± 0.27,1.01 ± 0.22,0.974 (active)
COC(=O)c1ccc(-n2nnnc2SCC(=O)Nc2ccc(C)c(C)c2)cc1,0.529 ± 0.32,0.897 ± 0.057,0.98 ± 0.085,0.849 ± 0.063,1.14 ± 0.077,1.19 ± 0.15,1.02 (active)
COc1ccccc1NS(=O)(=O)c1cc2c3c(c1)CC(=O)N3CCC2,0.967 ± 0.088,1.03 ± 0.096,1.07 ± 0.071,0.992 ± 0.035,1.09 ± 0.15,0.871 ± 0.11,1.01 (active)
C#CCN[C@@H]1CCc2ccccc21.CS(=O)(=O)O,0.992 ± 0.1,1.03 ± 0.12,1.03 ± 0.031,0.933 ± 0.087,0.913 ± 0.03,0.849 ± 0.1,0.996 (active)
Cc1ccc2[nH]c(=O)c(-c3cc(-c4ccccc4)c4ccccc4n3)c(-c3ccccc3)c2c1,0.938 ± 0.081,1.1 ± 0.11,0.816 ± 0.051,1.08 ± 0.037,1.17 ± 0.19,1.04 ± 0.072,1.02 (active)
CNc1ncnc2c1ncn2[C@@H]1O[C@H](CO)[C@@H](O)[C@H]1O [Prestw-338],0.931 ± 0.073,0.929 ± 0.09,1.16 ± 0.15,1.15 ± 0.043,1.25 ± 0.17,1.33 ± 0.25,1.05 (active)
CCOC(=O)c1cnn(CCOc2ccccc2)c1N,1.05 ± 0.081,0.851 ± 0.079,1.02 ± 0.11,0.975 ± 0.052,1.22 ± 0.13,1.31 ± 0.2,1 (active)
Cc1ccc(S(=O)(=O)n2cnc3ccccc32)cc1,1.11 ± 0.091,1.04 ± 0.071,1.02 ± 0.041,0.861 ± 0.12,1.07 ± 0.09,0.993 ± 0.14,0.998 (active)
Nc1ncn(C2O[C@H](CO)[C@@H](O)[C@H]2O)c(=O)n1 (some centres not stated) [Prestw-866],2.01 ± 0.35,1.24 ± 0.18,4.32 ± 0.33,0.508 ± 0.033,0.622 ± 0.14,0.747 ± 0.1,0.806 (active)
CC[C@H](Nc1ncnc2[nH]cnc12)c1nc2cccc(F)c2c(=O)n1-c1ccccc1,1.18 ± 0.27,0.973 ± 0.11,1.04 ± 0.067,0.641 ± 0.023,0.763 ± 0.073,0.997 ± 0.18,0.964 (active)
CCOC(=O)C(CCc1ccccc1)NC(C)C(=O)N1C(C(=O)O)CC2CCCC21 (configuration not stated),1.01 ± 0.28,0.998 ± 0.068,1.07 ± 0.072,0.878 ± 0.055,1.28 ± 0.21,1.34 ± 0.23,0.989 (active)
CC(=O)Nc1ccc(CC(=O)N2C3C=CCC2CC3)cc1 (configuration not stated),1.32 ± 0.32,1.06 ± 0.059,1.04 ± 0.14,1.01 ± 0.034,1.23 ± 0.14,1.14 ± 0.19,0.954 (active)
O=C(O)CCCCC1SCC2NC(=O)NC21 (configuration not stated),0.935 ± 0.067,1.13 ± 0.078,0.96 ± 0.078,0.953 ± 0.072,1.18 ± 0.075,1.12 ± 0.25,0.997 (active)
Fc1ccc(Oc2nc(Nc3cccc(Cl)c3)nc(N3CCOCC3)n2)cc1,0.331 ± 0.028,1.33 ± 0.089,2.57 ± 0.15,0.757 ± 0.052,2.94 ± 0.22,2.19 ± 0.34,0.84 (active)
O=C1C=C(c2c(O)ccc3ccccc23)c2ccccc2C1=O,1.19 ± 0.21,0.399 ± 0.055,1.66 ± 0.19,0.0196 ± 0.0013,1.44 ± 0.18,0.656 ± 0.074,0.556 (inactive)
CC(C)c1ccc2oc3nc(N)c(C(=O)O)cc3c(=O)c2c1,1.2 ± 0.16,1.23 ± 0.15,0.91 ± 0.052,0.858 ± 0.026,1.28 ± 0.32,1.16 ± 0.18,0.993 (active)
O=C(CSc1ccc(F)cc1)N1CCn2nc3c(c2C1)CCC3,1.39 ± 0.087,1.01 ± 0.1,1.05 ± 0.056,1.03 ± 0.11,1.03 ± 0.064,1.03 ± 0.12,1 (active)
